CHO-K1 Ca antag: nonselective inhibitor or artifact in parental CHO-K1 cells; ATP-induced calcium, Fluo-8 fluorescence; hit rate 0.6% among 360,000; inhibition, % at 3 µM; AID 602250;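 active = inhibition above a per-plate cutoff, the plate's mean sample inhibition plus 3 SD, cut at about 24% in these data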;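 also: 0% = DMSO plus EC80 ATP and 100% = DMSO alone without ATP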
CHO-K1 Ca ag: counter-screen for M1 agonists: effect in parental CHO-K1 cells. Fluo-8 calcium fluorescence; scaled to maximal ATP response, vehicle zero. activation, % at 3 µM. hit rate 0.48% among 360,000. AID 602248, 2012; in the data active = activation above about 15%;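 also: untransfected CHO-K1 host cells lacking M1 receptor as counterscreen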
M4 ag: human M4 muscarinic receptor agonists, primary screen, CHO-K1 cells, Fluo-8 calcium fluorescence. hit rate 0.14% among 360,000. activation, % at 3 µM. CHO-K1 hM4/Gqi5; vehicle 0%, full acetylcholine response 100%;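 active = activation above the run mean over all test wells plus 3 SD, cut at about 32% in these data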;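 also: peak over basal fluorescence ratio per well then scaled between controls; 0% = DMSO wells and 100% = acetylcholine at EC100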
Target sequence (P08173 whole entry, looked up): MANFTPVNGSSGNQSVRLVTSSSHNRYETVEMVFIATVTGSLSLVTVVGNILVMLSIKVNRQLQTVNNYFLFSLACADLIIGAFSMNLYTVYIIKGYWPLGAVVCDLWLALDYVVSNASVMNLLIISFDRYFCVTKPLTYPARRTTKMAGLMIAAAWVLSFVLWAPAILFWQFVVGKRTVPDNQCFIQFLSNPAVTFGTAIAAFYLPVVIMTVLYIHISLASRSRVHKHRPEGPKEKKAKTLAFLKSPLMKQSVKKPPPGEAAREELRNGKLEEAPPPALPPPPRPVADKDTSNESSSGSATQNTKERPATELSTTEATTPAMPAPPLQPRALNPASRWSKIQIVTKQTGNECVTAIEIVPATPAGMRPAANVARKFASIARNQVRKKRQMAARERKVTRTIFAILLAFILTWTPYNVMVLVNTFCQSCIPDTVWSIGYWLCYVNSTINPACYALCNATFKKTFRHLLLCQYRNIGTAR
CHRM4 antagonist: human M4 muscarinic receptor antagonists, primary screen, CHO cells, Fluo-8 calcium fluorescence | Muscarinic acetylcholine receptor M4 (Homo sapiens), P08173 | CHO-hM4 cells, ACh EC80 | inhibition, % at 3 µM | hit rate 0.73% among 360,000;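 active = inhibition above its plate's cutoff, the mean inhibition of sample wells plus 3 SD, cut at about 27% in these data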;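 also: 0% = acetylcholine EC80 with DMSO and 100% = DMSO without agonist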
CHRM4 PAM: human M4 muscarinic receptor positive allosteric modulators, primary screen, CHO-K1 cells, Fluo-8 calcium fluorescence | Muscarinic acetylcholine receptor M4 (Homo sapiens), P08173 | CHO-K1 hM4/Gqi5, ACh EC20; 0% = ACh EC20, 100% = maximal ACh | activation, % at 3 µM | hit rate 0.4% among 360,000 | AID 624126, 2012;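 active = activation above its plate's cutoff, the mean activation of sample wells plus 3 SD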
M1 PAM parental: nonselective calcium activators in parental CHO-K1 cells, primary screen, counter-screen for M1 PAM project, cell-based, Fluo-8 calcium fluorescence, full deck, 1536-well. ATP EC20; 0% at ATP EC20, 100% at ATP max. activation, % at 3 µM. hit rate 0.02% among 360,000. AID 602247, 2012;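 active = activation above the run cutoff, the mean activation of all test compounds plus 3 SD, cut at about 40% in these data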;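 also: peak over basal fluorescence ratio in a 140 s read after ATP addition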
* marks the source's active call; other numbers are inactive results; . = no result given. Most compounds without a hit are left out; they make up all but 2% or so of the library.

SMILES	CHO-K1 Ca antag	CHO-K1 Ca ag	M4 ag	CHRM4 antagonist	CHRM4 PAM	M1 PAM parental
COc1ccccc1/C=C(\NC(=O)c1cccc(C)c1)C(=O)Nc1ccccn1	-13	2	8	27*	27*	9
CN1/C(=C\C(=O)c2cncc(Br)c2)C(C)(C)c2ccccc21	24*	1	4	6	-12	-16
Cc1c(P(=S)(c2ccccc2)c2ccccc2)[n+]2ccccc2n1C/C=C/c1ccccc1	-10	1	1	29*	-11	20
COc1ccc(-c2nc3c(Br)c(N)c(Br)cc3o2)cc1	-12	0	1	27*	29*	-7
O=C(Nc1ccccc1)Nc1ccc(S(=O)(=O)N2CCCCC2)cc1	24*	11	15	7	-12	4
Cc1ccccc1OCc1nnc(SCc2nc3ccccc3c(=O)[nH]2)n1C	10	0	-1	49*	-15	-6
O=C(NCC(c1ccco1)N1CCCC1)c1cccc(NS(=O)(=O)c2ccccc2)c1 (stereo not drawn)	-2	3	1	74*	-18	9
NC1=NC(=O)C(Cc2ccc(F)cc2)S1 (stereo not drawn)	-9	0	1	-6	3	-7
COCCCNc1c2c3c(cccc3[nH]c1=O)C(=O)c1ccccc1-2	56*	285*	305*	53*	-18	-16
Cc1c(O)c(S(=O)(=O)c2ccccc2)c(=O)n(-c2ccccc2)c1-c1ccccc1	-4	0	1	27*	10	1
O=C(CN1C(=O)/C(=C/c2ccccc2F)Sc2ccccc21)NCC1CCCO1 (stereo not drawn)	11	3	10	5	-7	-15
Cc1ccccc1CN1CCN(CC2CC3C=CC2C3)CC1 (stereo not drawn)	4	0	2	44*	-21	-3
CC1(C(=O)Nc2ccc3c(c2)OCCO3)CN(S(C)(=O)=O)CC(=O)N1Cc1ccco1 (stereo not drawn)	.	.	1	-9	4	.
O=C(NCCN1CCN(c2cccc(Cl)c2)CC1)Nc1ccccc1	-14	8	5	2	-13	7
Cc1ccc(S(=O)(=O)n2cnc3cc([N+](=O)[O-])ccc32)c(C)c1C	25*	0	0	0	4	-9
N#Cc1ccc2[nH]cc(C3c4cc(F)ccc4C=C(c4ccsc4)N3c3ccc(C#CCCO)cc3)c2c1 (stereo not drawn)	-4	1	2	41*	-15	14
Cc1ccc(S(=O)(=O)NC2c3cccc4cccc(c34)C2Sc2nncn2C)cc1 (stereo not drawn)	-13	3	3	-2	-4	25
OC(CC#CCN1CCCCC1)(c1ccccc1)c1ccccc1	-8	2	2	44*	-18	13
COc1ccc(C2NCCc3c2[nH]c2ccccc32)cc1COc1ccc(F)cc1 (stereo not drawn)	3	2	28	37*	-4	17
O=C(COc1ccc(C(=O)c2ccccc2)cc1)Nc1cccnc1	19	19*	20	17	-6	-4
Cc1cccc(NC(=O)CNC(=O)COc2ccc(C(=O)c3ccc(F)cc3)cc2)c1C	-13	1	2	-4	6	13
Cc1ccccc1S(=O)(=O)Cc1ccc(C(=O)N2CC(C)CC(C)C2)o1 (stereo not drawn)	-2	1	3	-12	-2	17
O=C(NCc1ccncc1)C1CCN(S(=O)(=O)c2ccc(F)cc2)CC1	-4	1	0	12	-6	-9
Cc1nn(-c2ccccc2)c(C)c1NC(=O)COc1cc(F)ccc1[N+](=O)[O-]	11	18*	17	-4	-3	-23
Cc1ccccc1CN1CCN(c2nc3ccccc3s2)CC1	-7	0	-1	-13	-5	8
SMILES	CHO-K1 Ca antag	CHO-K1 Ca ag	M4 ag	CHRM4 antagonist	CHRM4 PAM	M1 PAM parental
COc1ccc(C(c2c[nH]c3ccccc23)c2c[nH]c3ccccc23)cc1O	0	1	4	4	1	3
CCCCOc1ccc(C(O)(CCC)CCN2CCOCC2)cc1 (stereo not drawn)	-1	4	6	4	-9	19
COc1ccc(CC(N)c2csc(Nc3cnccn3)n2)cc1 (stereo not drawn)	0	1	4	11	-3	2
COc1cc(/C=N/NC(=O)C2COc3ccccc3O2)ccc1O (stereo not drawn)	15	2	3	-4	-10	-7
CCCS(=O)(=O)NC(=O)C1(C)CCN(C(=O)c2cccc(C)c2C)C1 (stereo not drawn)	-15	1	1	-11	19*	16
O=C1CNCc2[nH]c3ccccc3c2N1c1ccccc1	-4	1	1	0	6	14
CCN(CC)c1ccc(-c2sc(Nc3ccccc3)n[n+]2-c2ccc(F)cc2)cc1	2	4	22	-4	-6	11
COc1ccc(NC(=O)c2ccc3c(c2)OCO3)cc1Cl	1	1	4	-9	5	18
CC(C)OP(=O)(OC(C)C)C(Nc1cccc(C(=O)O)c1)c1ccccc1 (stereo not drawn)	-15	0	0	-4	1	17
O=C(Nc1ccc(Cl)cc1Cl)c1ccc2ncsc2c1	5	21*	6	-8	-1	4
Cc1ccc2c(c1)cc1c(=O)n(CC(=O)N(C)c3ccccc3)nc(C)n12	-11	1	2	3	16*	2
Cc1ccccc1-c1noc(N)c1C#N	-12	0	1	-9	43*	18
COc1ccc(S(=O)(=O)N(CC(=O)O)c2ccccn2)cc1	-6	0	0	-3	0	13
Cc1cc(N2CCOCC2)nc(-c2ccccc2O)n1	-3	0	1	-1	-12	12
CC(NC(=O)C1CCC(C(C)(C)C)CC1)C(c1ccccc1)N1CCOCC1 (stereo not drawn)	6	0	-1	6	-6	-10
Cn1c(=O)[nH]c(=O)c2c1nc(SCC(=O)O)n2CCOc1ccccc1	-6	2	-1	54*	-15	-1
CCN(CC(=O)Nc1ccccc1C(F)(F)F)CC(=O)c1[nH]c(C)c(C(C)=O)c1C	29*	4	14	-14	-2	-13

Bioassay records deposited in PubChem BioAssay by The Scripps Research Institute Molecular Screening Center.
